Source: PubChem BioAssay (National Center for Advancing Translational Sciences (NCATS))
KinaseGlo FLuc = Counterscreen for Luciferase (Kinase-Glo TM) Inhibition; Kinase-Glo luciferase, ATP luminescence, 8 min; AID 1379, 2008; Potency, µM (titrated, usually from 38.3 µM), inactives show at the highest dose activity change, negative = inhibition, usual class: inhibitors; Luciferin 4-monooxygenase (Photuris pensylvanica), Q27757; 0.28% of 200,000 active; further: on the % scale 0 is the no-effect control and ±100 the full control effect; nearly all actives have a fitted effect of over 60% in size
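Substrate mix (final 50 mM imidazole pH 7.2, 50 mM KCl, 7 mM MgCl2, 10 uM ATP, 0.01% Tween 20, 0.05% BSA) plus pin-tool compound, then Kinase-Glo detection mix; 8 min ambient, luminescence read.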
SMN2 splice enh = qHTS Assay for Enhancers of SMN2 Splice Variant Expression; HEK293 SMN2-luciferase splicing reporter, luminescence, 30-36 h; 2.8% of 210,000 active; Potency, µM (doses to about 46.1 µM), inactives show at the highest dose activity change, positive = activation, hits mostly activators; further: % of control where 0% means no effect; nearly all actives have a fitted effect of over 55% in size
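HEK293 cells carry an SMN2 minigene-luciferase reporter in which exon 7 inclusion puts luciferase in frame. Cells were seeded at 2000 cells/well, attached for 10-12 hours, then exposed to compounds for 30-36 hours at 37C before ONE-Glo luminescence.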
Rab9 prom act = qHTS Assay for Rab9 Promoter Activators; Huh7 Rab9 promoter-luciferase reporter, luminescence, 24 h; Potency, µM (titrated, usually from 9.22 µM), for the others: top-dose activation, negative = inhibition, most hits filed as activators; 2.8% of 320,000 active; AID 485297, 2010; further: % of control where 0% means no effect; nearly all actives have a fitted effect of over 60% in size
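Luminescence read-out: Huh7 cells stably expressing Rab9-luciferase, treated 24 h with compound at 37 °C, then lysed with luciferase reagent for 10 min at ambient before reading.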
NPC1 prom act = qHTS Assay for NPC1 Promoter Activators; 2.4% of 320,000 active; Potency, µM (highest dose often 9.22 µM), without a hit: at the top dose activation, actives largely listed as activators; Huh7 NPC1 promoter luciferase reporter, 24 h; further: % of control where 0% means no effect; nearly all actives have a fitted effect of over 60% in size
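Luminescence read-out of NPC1 promoter-driven luciferase in stably transfected Huh7 cells; compounds delivered in DMSO and left 24 h at 37C, 5% CO2, qHTS titration format.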
ELG1 genotoxic = qHTS screen for small molecules that induce genotoxicity in human embryonic kidney (HEK293T) cells expressing luciferase-tagged ELG1; HEK293T ELG1-luciferase reporter, luminescence, 16 h; Potency, µM (doses to about 46 µM), without a hit: top-dose activity change, positive = activation, actives largely listed as activators; 1.3% of 330,000 active; AID 504466, 2011; further: % of control where 0% means no effect; nearly all actives have a fitted effect of over 60% in size
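ELG1-luciferase HEK293T cells, 2,000/well; compound pinned in; 16 hr, 37 °C, 5% CO2; ONE-Glo, 30 min RT; luminescence on CCD imager.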
FLuc counter = qHTS profiling assay for firefly luciferase inhibitor/activator using purifed enzyme and Km concentrations of substrates (counterscreen for miR-21 project); purified FLuc, Km substrates, luminescence inhibition; Potency, µM (titrated, usually from 57.5 µM), for inactives: top-dose activity change, negative = inhibition, actives largely listed as inhibitors; AID 588342, 2011; 6.9% of 360,000 active; Luciferin 4-monooxygenase (Photinus pyralis), P08659;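 further: plate controls were vehicle for no effect and reference inhibitor for full effect; nearly all actives have a fitted effect of over 55% in size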
Target sequence (P08659 whole entry, looked up): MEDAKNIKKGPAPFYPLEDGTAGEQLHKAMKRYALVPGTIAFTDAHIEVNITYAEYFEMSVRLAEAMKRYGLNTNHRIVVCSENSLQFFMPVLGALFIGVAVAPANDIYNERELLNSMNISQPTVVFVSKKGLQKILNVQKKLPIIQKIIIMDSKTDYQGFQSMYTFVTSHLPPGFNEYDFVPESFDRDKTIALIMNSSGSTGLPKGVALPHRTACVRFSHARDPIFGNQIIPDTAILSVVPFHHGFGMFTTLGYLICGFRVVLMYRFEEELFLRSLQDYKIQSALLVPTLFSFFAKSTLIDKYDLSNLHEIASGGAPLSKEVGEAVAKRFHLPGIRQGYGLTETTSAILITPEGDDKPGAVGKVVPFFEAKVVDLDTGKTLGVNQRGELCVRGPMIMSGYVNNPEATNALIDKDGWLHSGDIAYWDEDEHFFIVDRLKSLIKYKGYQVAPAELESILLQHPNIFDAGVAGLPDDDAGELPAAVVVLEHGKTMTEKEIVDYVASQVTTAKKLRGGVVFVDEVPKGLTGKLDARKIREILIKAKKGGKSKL
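Purified P. pyralis luciferase (10nM final) with 10uM D-luciferin and 10uM ATP (Km levels) in 50mM Tris acetate pH 7.5, 10mM Mg acetate, 0.01% Tween-20, 0.05% BSA; qHTS 6-point titration, ~60 µM downward; luminescence read.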
* hit, by the source's call; ? = inconclusive; nt = no result given; [ ] = dose if it differs, or a comment. In the library only some 7.4% were active in any assay of this set; here they are far more common. The call rests on the fitted dose curve; in most records, active means well fitted curve in the direction sought with a large enough effect; inconclusive means small, poorly fitted or top-dose-only effect, or another doubt; inactive means no such curve, though single readings can be large; an effect the other way counts as inactive or inconclusive. Potency means the concentration at half of the fitted maximal effect.

SMILES	KinaseGlo FLuc	SMN2 splice enh	Rab9 prom act	NPC1 prom act	ELG1 genotoxic	FLuc counter
Cc1ccc(C(=O)O)cc1NC(=S)NC(=O)Cc1ccccc1	0%	17%	-1%	-2%	3%	-6%
O=S(=O)(C[C@H](O)C(Cl)(Cl)Cl)NNc1ccccc1	-2%[7.66 µM]	3%[9.22 µM]	nt	nt	nt	nt
Cc1ccc(-c2cc(C(=O)Nc3c(C)n(C)n(-c4ccccc4)c3=O)c3ccccc3n2)cc1	nt	nt	nt	nt	-6%	nt
COc1cc(SC)ccc1C(=O)Nc1c(C)cccc1C	0%	-17%	-2%	-6%	1%	-8%
CCOc1ccc(C(c2c(O)cc(C)n(Cc3ccco3)c2=O)N2CCCCC2)cc1 (configuration not stated)	nt	nt	nt	nt	nt	-18%
COc1cccc(NC(=O)c2cc3cccc(OC)c3o/c2=N\O)c1	nt	nt	0.71µM*	2.8µM*	?	0.54µM*
COc1ccc(/C=C/C(=O)NC(=S)Nc2ccc(S(N)(=O)=O)cc2)cc1	nt	nt	-1%	-1%	0%	2%
Cc1ccccc1Nc1nc(CSc2nnc(-c3ccoc3C)n2C)cs1	-7%	14%	3%	19%	7%	17µM*
CC(CN1CCOCC1)OC(=O)c1ccc2c(c1)OCCO2 (configuration not stated)	0%	26%	2.2µM*	?	?	27µM*
Cc1cc(/C=C2\SC(=S)NC2=O)c(C)n1-c1ccc(O)cc1	nt	nt	1.8µM*	1.8µM*	?	0.85µM*
O=C1COc2ccc(OCc3ccc(F)cc3)cc21	-12%	11µM*	1.1µM*	1.4µM*	?	4.3µM*
CC(=O)Nc1cccc(NC(=O)C2(c3cccs3)CCOCC2)c1	nt	nt	nt	nt	nt	-1%
O=C(N/N=C/c1cn(-c2ccccc2)nc1-c1ccc(F)cc1)c1ccc2c(c1)OCO2	0%	8%	0%	4%	-3%	4.3µM*
C(/C=C/c1ccco1)=N/N1CCN(c2ccccc2)CC1	-12%	?	3.5µM*	1.6µM*	?	8.5µM*
O=C(c1ccc(Cl)cc1)N1CCn2c1nc1ccccc12	1%	?	?	19%	9%	?
COc1ccc(N2CCN(C(CNC(=O)c3ccc(C)cc3)c3ccc4c(c3)OCO4)CC2)cc1 (configuration not stated)	nt	nt	nt	nt	nt	0%
N#C/C(=N\Nc1ccc([N+](=O)[O-])cc1)C(N)=S	nt	nt	20%	24%	-15%	17µM*
CCOc1ccc2nc(N3CCC(C(=O)NCCCN4CCOCC4)CC3)sc2c1	nt	nt	3.5µM*	?	?	8.5µM*
O=C(O)c1ccc(N/N=C2/CCCc3ccccc32)cc1	nt	nt	2.5µM*	3.2µM*	?	9.5µM*
COc1ccccc1NC(=O)COC(=O)C1C2CC3OC(=O)C1C3C2 (configuration not stated)	nt	nt	5%	0%	-3%	15µM*
Cc1cc(NC(=O)c2ccc3c(c2)OCCO3)cc(-c2nc3ccccc3o2)c1O	nt	-1%	nt	nt	nt	-10%
CCCCCn1cnc2sc(CC)cc2c1=O	0%	13µM*	2.8µM*	?	?	24µM*
CC(NC(=O)c1ccccc1NC(=O)c1ccco1)C(=O)O (configuration not stated)	1%	0.32µM*	0.32µM*	0.56µM*	?	21µM*
O=C(N/N=C/c1ccsc1)c1ccc2ccccc2n1	-9%	27%	?	22%	13%	21µM*
c1ccc(-c2cn3c(n2)-c2ccccc2C3)cc1	7.1µM*	0.5µM*	0.56µM*	3.2µM*	?	0.43µM*
Cc1ccc(S(=O)(=O)Nc2ccc3c(c2)n(C)c(=O)n3C)c(C)c1	0%	nt	-8%	-1%	?	-8%
